According to PubChem BioAssay AID720608 (Broad Institute, 2013):
Entries with a potency or affinity are not part of this list. Inconclusive results are not listed. Calls of active or inactive are those of the source.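 Rule for the calls: active = compound whose fitted half-maximal concentration stays within twice the top dose, with falling signal, in all three exposure times; inconclusive = mixed calls across exposure times, weak flat curves, or poor fits; inactive = inactive at every exposure time, including opposite-direction effects.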

Assay: SR lymphoma cell viability over time, late-stage follow-up, mechanism study for HRAS target identification, CellTiter-Glo ATP luminescence, 8-48 h, dry powder (AID 720608)
Conditions: SR lymphoma cells viability; series mostly up to 35 µM

Cc1onc(C(=O)N2CCN(C(c3ccncc3)c3ccncc3)CC2)c1[N+](=O)[O-]
outcome: inactive
